The supplement of paper PMC6555819

These sequences were tested on VDR:RXRa (NR concentration 270 nM, RXRa partner concentration 90 nM) (assay: PBM binding z-score (relative to random genomic background probes); higher = stronger binding; sequences stand for … in GC…GCGATTGACAGCGTAGAATGAAGG).
Method: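 Protein-binding microarray (Agilent 4x180K custom design, double-stranded 60-nt probes: 5' GC cap, 34-nt variable region, 24-nt constant primer region; full probe sequence given). Purified or IVT nuclear receptor:RXRα heterodimers (3:1 NR:RXRα, mostly 270:90 nM) or homodimers were incubated for 1 h in PBS with 2% milk and no ligand, then detected with Alexa488 antibodies. Fluorescence from o1-orientation probes (~5 replicates averaged) was converted to z-scores against 500 random hg19 background probes. Variable regions are seed direct-repeat (DR0–DR5) sites, all their single-nucleotide variants and half-site ablations.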

| Sequence | PBM binding z-score |
| --- | --- |
| TCGAGAAGGTTAGTCGGGGCATTCAGCCAACATA | 3.71 |
| CGTCCAAGGTCAAAGGTCCGTGAAGAGATGACGG | 4.62 |
| TAGCCTAGGTCATTGGGCCAGTGTAGTACGCATC | 2.12 |
| CTCGGAAGGTCGTGCTCAGGTGAGTATACCAAAC | 1.58 |
| ATCGAAAGGTCGAAGGTGAGTAGACCCACCCGAA | 2.43 |
| ATATGTAGGTTAGCTGGGGTCATTAAGACTAGGC | 5.83 |
| GCTCGGAGGACAAGGTCAGACCTTTGTCCGTAGA | 1.97 |
| TGAATGAGGTTATAAGATCAGAGAACGTTGCAAA | 0.965 |
| TCTTGTAGATCAATCAGGTTAAGAAAGCCTGAGT | 1 |
| ATATGTAGGTTTGCTGGGGTCATTCAGACTAGGC | 5.56 |
| TCTTGTAGATCAACAGGTTAAGAAAGCTGGCCAA | 0.855 |
| ACAGACAGGTGAGTGAAGGTAACGCAGCTGGACG | -0.28 |
| TCTCGGAGGACACGCAGGTCAGAGCTTTCCAGAG | 1.58 |
| GCAGACAGGTGAAACGCAGGTAACTCTGGGTGGC | -0.545 |
| TCTAGTTGGCCACGGAGGTCACACACGACGGGTA | 3.97 |
| CAAACTAGGTCAAAGGTCAAATTCGAGCCAACCA | 6.75 |
| CCGAGTACGTTATGGGGCATTCAGGCAACGGTGA | 0.216 |
| ATATGTAGGTTAAGGGTCATACAGGTTGGTTCGC | 5.42 |
| ATATGTAGGTTAAGGGTCATTCGGGTTGGTTCGC | 6.18 |
| GCGACTGGGGCATCACCAGGTTACCATAACTTAA | -0.162 |

| Sequence | PBM binding z-score |
| --- | --- |
| GCTAGCAGGCCATTTGGGGCACTCAATGACGGGC | -0.555 |
| ATCGAAAGGTCGTGAGGTGAGTATACAGAAAGGC | 3.69 |
| ACTCGGAGGACAAAGGTCAGAGCGACGCCAGTGA | 3.47 |
| GCGACTGGGGCATCAACAGGTTACCATAACTTAA | 0.0297 |
| TAGCCTAGGTCATGAGCCAGTATACCACGCGAAC | 1.88 |
| ATCGAAAGGTCGAAGGTGAGAATACCCACCCGAA | 2.7 |
| TAGCCTAGGTCATGCGGGCTAGTATAGTGTCGGC | 2.11 |
| GCTGCTAGGTAAACTGATGGTCAGCTAAAGCTCG | -0.576 |
| TCTTTTAGTTGAAGGGCAACCGACGAGTCCGTTT | 0.995 |
| TCTGCTAGGTCAACGATGGTCAACTAATCTGCTA | 2.27 |
| CCTATTAGTTGACCATAAGGGCAAGCGAAGCTCG | 0.92 |
| TATCGGAGGACACGAAAGGTCAGAGCTCGACATC | 3.49 |
| TCTTGTAGATCAATAGAGGTTAAGATAGTGCGCT | 1.65 |
| CGTCCAAGGTCATAGGAGGTCTGTGAAGACAGAT | 4.72 |
| CCTACTGGGCCATCAGGTCTTTGATATCAACGTT | -0.244 |
| CGTACTAGGTCATCCAGGACAGTGAATACATTGA | 4.32 |
| GCTTGTAGTTCAAGGTTAAGAAAGACTAAGCTAA | 1.46 |
| TGAATGAGGTTAAAGATGAGGGAACGTGGCGTCG | 1.48 |
| GCTTGTAGATCACGGTTAAGAAAGACTAAGCTAA | -0.34 |
| CGTCCAAGGTCAGCATGTCAGTGAAAGCGACGTG | 2.49 |
